In PubChem BioAssay (EPA / NIEHS):
Several values for one entry are separate records, joined by “and”; a condition that tells them apart may be missing. Identical values can stand only once. Where a structure was tested more than once in an assay, its records may differ in their call. Activity calls are given as the source filed them. Rule for the calls: active = hit-call score of the fitted dose curve at least 0.9, where 1 is the maximum; inactive = score below 0.9.

How the values were obtained:
[1] = target: Bile acid receptor (Homo sapiens) (UniProt Q96RI1); test: ATG_IR1_CIS: Attagene CIS-FACTORIAL HepG2 Assay for human Nuclear Receptor Subfamily 1 Group H Member 4 (NR1H4), IR1 submotif (AID 2282946); conditions: IR1 reporter transcription, actives raise or lower the signal
Chain of Bile acid receptor (Homo sapiens) (Q96RI1 whole entry, looked up): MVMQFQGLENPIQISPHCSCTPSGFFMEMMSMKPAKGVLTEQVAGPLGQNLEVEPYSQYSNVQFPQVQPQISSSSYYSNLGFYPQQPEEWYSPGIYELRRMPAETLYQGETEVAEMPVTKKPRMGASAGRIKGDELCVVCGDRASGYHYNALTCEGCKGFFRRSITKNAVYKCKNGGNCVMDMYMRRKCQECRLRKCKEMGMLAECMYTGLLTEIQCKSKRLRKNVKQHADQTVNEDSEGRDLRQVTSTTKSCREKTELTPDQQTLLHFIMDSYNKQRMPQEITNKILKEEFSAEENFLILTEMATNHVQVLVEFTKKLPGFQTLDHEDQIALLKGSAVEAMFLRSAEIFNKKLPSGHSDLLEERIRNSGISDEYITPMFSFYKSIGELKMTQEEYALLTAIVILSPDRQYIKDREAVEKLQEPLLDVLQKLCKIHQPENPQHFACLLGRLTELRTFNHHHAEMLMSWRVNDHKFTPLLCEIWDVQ
Outline: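 Readout: reporter transcript levels by RT-PCR with fluorescent capillary electrophoresis, from HepG2 cells transiently transfected with multiplexed cis-regulated reporters and dosed 24 h. Gain- or loss-of-signal fitted versus DMSO negative control.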

[2] = ATG_GRE_CIS: Attagene CIS-FACTORIAL HepG2 Assay for human Glucocorticoid Response Elements (GRE) (AID 2282947); conditions: HepG2 GRE cis-reporter, Attagene multiplex mRNA; actives raise or lower the signal
Outline: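 HepG2, transient cis-reporter transfection, 24 h. Reporter mRNA: RT-PCR then CE, fluorescence. Fit both directions vs DMSO.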

[3] = ATG_ISRE_CIS: Attagene CIS-FACTORIAL HepG2 Assay for human Interferon Regulatory Factor 1 (IRF1) binding to an Interferon-Stimulated Response Element (ISRE) (AID 2282948); conditions: HepG2 ISRE cis-reporter (Attagene), mRNA transcription readout; actives raise or lower the signal
Outline: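 Multiplexed mRNA reporter readout in human liver HepG2 cells: cis-element-driven reporters transfected, compound added for 24 h, transcripts amplified, fluorescently labelled and sized by capillary electrophoresis; curve fitting bidirectional against DMSO.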

[4] = ATG_M_32_CIS: Attagene CIS-FACTORIAL HepG2 Assay for M32 Transcription Factor (Internal Marker) (AID 2282949); conditions: HepG2 Attagene cis-factorial M32 reporter, mRNA; actives raise or lower the signal;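 note: background control marker of the multiplexed CIS panel rather than a real target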
Outline: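 Using DMSO as baseline, bidirectional curve fits were applied to reporter mRNA signals. These came from transiently transfected HepG2 cells exposed for 24 h, with RNA analysed by RT-PCR, FAM primer extension, HpaI digestion and CE.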

[5] = ATG_M_06_CIS: Attagene CIS-FACTORIAL HepG2 Assay for M06 Transcription Factor (Internal Marker) (AID 2282950); conditions: HepG2 Attagene CIS-FACTORIAL M06 internal marker reporter; actives raise or lower the signal
Outline: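 Steps: transfect HepG2 with multiplexed cis-element reporter constructs; dose chemical 24 h; extract RNA with DNase treatment; reverse-transcribe, PCR-amplify, 6-FAM label, HpaI digest; separate fragments by capillary electrophoresis. Activity fitted both directions versus DMSO.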

[6] = target: Hypoxia-inducible factor 1-alpha (Homo sapiens) (UniProt Q16665); test: ATG_HIF1a_CIS: Attagene CIS-FACTORIAL HepG2 Assay for human Hypoxia Inducible Factor 1 (HIF1A) (AID 2282951); conditions: HepG2 Attagene cis-factorial HIF1a reporter transcription; actives raise or lower the signal
Chain of Hypoxia-inducible factor 1-alpha (Homo sapiens) (Q16665 whole entry, looked up): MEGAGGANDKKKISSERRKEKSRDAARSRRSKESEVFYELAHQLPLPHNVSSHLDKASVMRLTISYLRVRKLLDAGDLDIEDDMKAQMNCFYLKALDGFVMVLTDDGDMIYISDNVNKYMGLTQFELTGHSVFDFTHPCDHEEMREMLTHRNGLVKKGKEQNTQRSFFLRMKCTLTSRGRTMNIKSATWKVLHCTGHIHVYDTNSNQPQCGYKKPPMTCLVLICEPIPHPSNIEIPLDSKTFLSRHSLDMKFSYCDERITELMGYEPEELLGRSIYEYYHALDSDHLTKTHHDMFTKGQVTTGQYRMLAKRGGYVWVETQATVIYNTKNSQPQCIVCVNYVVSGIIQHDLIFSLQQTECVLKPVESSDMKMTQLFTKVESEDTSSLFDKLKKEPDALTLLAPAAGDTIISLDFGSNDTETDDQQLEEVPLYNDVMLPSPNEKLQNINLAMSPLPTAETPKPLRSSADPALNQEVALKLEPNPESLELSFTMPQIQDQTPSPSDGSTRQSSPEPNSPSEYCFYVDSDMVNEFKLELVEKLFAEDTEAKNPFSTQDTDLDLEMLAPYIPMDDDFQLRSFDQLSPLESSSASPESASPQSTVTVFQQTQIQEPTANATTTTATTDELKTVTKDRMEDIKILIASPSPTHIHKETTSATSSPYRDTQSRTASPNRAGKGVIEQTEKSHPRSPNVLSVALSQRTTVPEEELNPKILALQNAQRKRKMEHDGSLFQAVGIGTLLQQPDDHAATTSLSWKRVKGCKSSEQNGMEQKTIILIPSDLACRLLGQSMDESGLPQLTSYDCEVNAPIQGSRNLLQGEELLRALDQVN
Outline: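 Measures endogenous transcription-factor activity through cis-regulated reporter mRNA in HepG2. Cells dosed 24 h; transcripts quantified by RT-PCR with 6-FAM-labelled products separated by capillary electrophoresis; DMSO serves as negative control.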

[7] = target: Hepatocyte nuclear factor 6 (Homo sapiens) (UniProt Q9UBC0); test: ATG_HNF6_CIS: Attagene CIS-FACTORIAL HepG2 Assay for human Hepatocyte Nuclear Factor 6 (HNF6) (AID 2282952); conditions: HepG2 Attagene cis-factorial HNF6 reporter transcription; actives raise or lower the signal
Chain of Hepatocyte nuclear factor 6 (Homo sapiens) (Q9UBC0 whole entry, looked up, the tested form may be a part): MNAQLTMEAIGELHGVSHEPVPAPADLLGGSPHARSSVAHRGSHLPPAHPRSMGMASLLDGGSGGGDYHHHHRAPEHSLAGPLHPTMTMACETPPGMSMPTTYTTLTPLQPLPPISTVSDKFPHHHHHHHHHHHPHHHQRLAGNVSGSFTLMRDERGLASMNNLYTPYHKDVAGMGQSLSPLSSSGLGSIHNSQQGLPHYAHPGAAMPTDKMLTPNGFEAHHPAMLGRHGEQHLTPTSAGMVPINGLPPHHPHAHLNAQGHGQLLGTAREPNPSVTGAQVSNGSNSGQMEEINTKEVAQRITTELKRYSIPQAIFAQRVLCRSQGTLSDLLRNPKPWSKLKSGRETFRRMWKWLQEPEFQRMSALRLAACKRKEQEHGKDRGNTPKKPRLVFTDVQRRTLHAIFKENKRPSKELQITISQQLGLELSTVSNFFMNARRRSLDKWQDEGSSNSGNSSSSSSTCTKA
Outline: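 First, HepG2 cells were transfected with the multiplexed cis reporter library and dosed with chemical for 24 h. Next, RNA was reverse-transcribed, PCR-amplified and fluorescently labelled. Finally, HpaI-digested fragments were read by capillary electrophoresis.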

[8] = target: Heat shock factor protein 1 (Homo sapiens) (UniProt Q00613); test: ATG_HSE_CIS: Attagene CIS-FACTORIAL HepG2 Assay for human Heat Shock Transcription Factor 1 (HSE) (AID 2282953); conditions: HepG2 HSE cis-reporter, Attagene RNA transcription; actives raise or lower the signal
Chain of Heat shock factor protein 1 (Homo sapiens) (Q00613 whole entry, looked up, the tested form may be a part): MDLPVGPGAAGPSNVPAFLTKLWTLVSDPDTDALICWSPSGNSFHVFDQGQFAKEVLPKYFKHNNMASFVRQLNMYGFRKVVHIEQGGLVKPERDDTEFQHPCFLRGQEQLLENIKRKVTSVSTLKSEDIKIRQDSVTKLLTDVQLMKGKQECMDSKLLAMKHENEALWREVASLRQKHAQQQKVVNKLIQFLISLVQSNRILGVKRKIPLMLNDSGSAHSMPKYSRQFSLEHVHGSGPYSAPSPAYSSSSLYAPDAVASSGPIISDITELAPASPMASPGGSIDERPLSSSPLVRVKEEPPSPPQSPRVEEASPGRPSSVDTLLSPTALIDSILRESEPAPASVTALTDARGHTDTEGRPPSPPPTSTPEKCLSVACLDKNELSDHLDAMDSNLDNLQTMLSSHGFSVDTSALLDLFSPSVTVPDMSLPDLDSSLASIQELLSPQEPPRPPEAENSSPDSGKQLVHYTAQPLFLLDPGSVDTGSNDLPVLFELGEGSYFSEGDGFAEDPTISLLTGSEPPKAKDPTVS
Outline: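 Cells were transfected with cis-element-driven reporter constructs, dosed for 24 h, then total RNA was reverse-transcribed and reporter cDNA amplified, FAM-labelled and digested with HpaI. Fragments were resolved by capillary electrophoresis; gain or loss was fitted against DMSO.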

[9] = target: Paired box protein Pax-6 (Homo sapiens) (UniProt P26367); test: ATG_Pax6_CIS: Attagene CIS-FACTORIAL HepG2 Assay for human Paired Box 6 (PAX6) (AID 2282956); conditions: HepG2 CIS-FACTORIAL PAX6 reporter transcription, RNA readout; actives raise or lower the signal
Chain of Paired box protein Pax-6 (Homo sapiens) (P26367 whole entry, looked up): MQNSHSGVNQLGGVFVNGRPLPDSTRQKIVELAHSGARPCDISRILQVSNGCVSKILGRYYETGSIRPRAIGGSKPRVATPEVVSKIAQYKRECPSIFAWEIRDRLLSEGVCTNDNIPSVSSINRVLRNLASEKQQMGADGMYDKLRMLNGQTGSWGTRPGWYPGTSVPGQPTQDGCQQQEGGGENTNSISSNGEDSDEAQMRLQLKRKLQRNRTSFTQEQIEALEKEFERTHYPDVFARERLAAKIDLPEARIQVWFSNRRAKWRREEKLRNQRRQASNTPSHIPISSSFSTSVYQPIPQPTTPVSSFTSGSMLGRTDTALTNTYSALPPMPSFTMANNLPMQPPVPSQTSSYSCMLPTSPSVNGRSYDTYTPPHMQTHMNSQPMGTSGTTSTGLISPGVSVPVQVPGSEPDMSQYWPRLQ
Outline: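 Fluorescent RT-PCR products separated by capillary electrophoresis report PAX6-linked promoter mRNA in HepG2 cells 24 h post-dose. Curves fitted bidirectionally, DMSO as negative control.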

[10] = ATG_PXRE_CIS: Attagene CIS-FACTORIAL HepG2 Assay for human Pregnane X Receptor Element (PXRE) (AID 2282957); conditions: HepG2 Attagene CIS-FACTORIAL PXRE reporter, mRNA; actives raise or lower the signal
Outline: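 After a 24 h chemical incubation, total RNA from transfected HepG2 cells was reverse-transcribed and reporter cDNA amplified, FAM-labeled, HpaI-digested and sized by capillary electrophoresis. DMSO served as baseline for bidirectional curve fitting.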

[11] = ATG_PPRE_CIS: Attagene CIS-FACTORIAL HepG2 Assay for human Peroxisome Proliferator-activated Response Element (PPRE) (AID 2282958); conditions: HepG2 PPRE cis-element reporter, Attagene transcription factor profiling; actives raise or lower the signal
Outline: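 Cells are first transfected transiently with the multiplexed reporter library, then dosed for 24 h. Total RNA is reverse-transcribed, amplified, fluorescently end-labeled and HpaI-cut before capillary electrophoresis; activity is fitted bidirectionally against DMSO controls.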

[12] = ATG_RORE_CIS: Attagene CIS-FACTORIAL HepG2 Assay for human RAR-related Orphan Receptor Element (RORE) (AID 2282959); conditions: HepG2 Attagene cis-factorial RORE reporter, mRNA; actives raise or lower the signal
Outline: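 Cells were HepG2 carrying transfected cis-regulated reporter constructs, dosed for 24 hours. Total RNA was reverse-transcribed and reporter cDNA amplified, fluorescently labeled and sized by capillary electrophoresis. Activity was fitted bidirectionally relative to DMSO.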

[13] = ATG_Sox_CIS: Attagene CIS-FACTORIAL HepG2 Assay for human SRY-box transcription factor (SOX) (AID 2282960); conditions: HepG2 Attagene cis-factorial SOX reporter, mRNA; actives raise or lower the signal
Outline: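 Transient MRTU transfection of HepG2; 24 h compound incubation; TriZol RNA, oligo(dT) RT, PCR, 6-FAM primer extension, HpaI cut, CE. Bidirectional fit, DMSO = baseline.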

[14] = ATG_SREBP_CIS: Attagene CIS-FACTORIAL HepG2 Assay for human Sterol Regulatory Element Binding (SREBP) (AID 2282962); conditions: HepG2 Attagene cis-factorial SREBP reporter, mRNA; actives raise or lower the signal
Outline: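 Endogenous factor activity is measured in HepG2 through multiplexed reporter units under cis-element control. Following a 24 h incubation, reporter transcripts are reverse-transcribed, PCR-amplified and sized by capillary electrophoresis; activity is fitted in both directions relative to DMSO.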

[15] = target: Signal transducer and activator of transcription 3 (Homo sapiens) (UniProt P40763); test: ATG_STAT3_CIS: Attagene CIS-FACTORIAL HepG2 Assay for human Signal Transducer and Activator of Transcription 3 (STAT3) (AID 2282963); conditions: HepG2, Attagene cis-factorial STAT3 reporter transcription; actives raise or lower the signal
Chain of Signal transducer and activator of transcription 3 (Homo sapiens) (P40763 whole entry, looked up): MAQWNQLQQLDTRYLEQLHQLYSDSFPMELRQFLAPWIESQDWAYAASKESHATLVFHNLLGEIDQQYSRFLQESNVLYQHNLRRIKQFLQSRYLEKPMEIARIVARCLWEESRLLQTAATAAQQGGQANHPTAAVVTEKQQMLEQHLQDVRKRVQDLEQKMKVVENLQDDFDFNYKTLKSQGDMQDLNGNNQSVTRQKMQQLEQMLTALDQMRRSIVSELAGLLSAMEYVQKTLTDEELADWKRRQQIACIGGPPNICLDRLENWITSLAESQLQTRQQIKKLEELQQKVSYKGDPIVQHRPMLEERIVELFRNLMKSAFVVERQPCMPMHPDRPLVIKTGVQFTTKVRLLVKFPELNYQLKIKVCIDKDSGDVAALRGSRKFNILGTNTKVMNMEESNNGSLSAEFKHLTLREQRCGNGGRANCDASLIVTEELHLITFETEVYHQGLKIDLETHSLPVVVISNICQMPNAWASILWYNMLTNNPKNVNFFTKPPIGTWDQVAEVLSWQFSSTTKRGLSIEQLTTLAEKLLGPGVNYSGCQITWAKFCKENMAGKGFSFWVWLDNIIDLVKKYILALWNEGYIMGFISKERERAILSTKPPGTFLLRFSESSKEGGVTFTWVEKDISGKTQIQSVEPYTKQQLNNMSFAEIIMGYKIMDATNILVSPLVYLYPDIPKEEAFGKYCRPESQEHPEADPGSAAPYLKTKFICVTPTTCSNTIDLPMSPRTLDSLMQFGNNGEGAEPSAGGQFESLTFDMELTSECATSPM
Outline: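 Uses human liver HepG2 transiently carrying cis-regulated reporter transcription units. Following 24 h dosing, reporter mRNA induction was detected by RT-PCR and capillary electrophoresis, analysed bidirectionally versus DMSO.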

[16] = ATG_TA_CIS: Attagene CIS-FACTORIAL HepG2 Assay for human TA Basal Promoter (AID 2282964); conditions: HepG2 Attagene CIS-factorial TA basal promoter reporter; actives raise or lower the signal
Outline: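 Steps: transfect HepG2 with MRTUs; dose 24 h; isolate RNA, DNase-treat, reverse-transcribe; PCR and FAM-label reporter cDNA; digest with HpaI 2h at 37 C; run capillary electrophoresis. Activity fitted both directions against DMSO.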

[17] = ATG_TCF_b_cat_CIS: Attagene CIS-FACTORIAL HepG2 Assay for human T-Cell-Factor with beta-catenin (TCF/b-cat) (AID 2282965); conditions: HepG2 TCF/beta-catenin cis-reporter transcription, actives raise or lower the signal
Outline: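 Using capillary electrophoresis as the read-out, labelled reporter cDNA fragments from transiently transfected HepG2 were sized and quantified. Exposure lasted 24 hours; activity in either direction was referenced to DMSO.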

[18] = ATG_PBREM_CIS: Attagene CIS-FACTORIAL HepG2 Assay for human Phenobarbital-responsive Enhancer Module (PBREM) (AID 2282955); conditions: HepG2 PBREM cis-reporter, Attagene multiplexed transcription; actives raise or lower the signal
Outline: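 Fluorescence of labelled reporter cDNA fragments, resolved by capillary electrophoresis, gives mRNA induction in transfected HepG2 cells treated for 24 h; DMSO serves as negative control and baseline.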

[19] = ATG_MRE_CIS: Attagene CIS-FACTORIAL HepG2 Assay for human Metal Responsive Element (MRE) (AID 2282954); conditions: HepG2 MRE cis-reporter transcription, Attagene multiplex; actives raise or lower the signal
Outline: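 Readout: capillary electrophoresis of 6-FAM-labelled, HpaI-digested RT-PCR reporter products. System: HepG2 cells carrying transient multiplexed cis reporters, dosed 24 h. Analysis: bidirectional fit, DMSO baseline.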

[20] = target: Transcription factor Sp1 (Homo sapiens) (UniProt P08047); test: ATG_Sp1_CIS: Attagene CIS-FACTORIAL HepG2 Assay for human Specificity Protein 1 (Sp1) (AID 2282961); conditions: HepG2 Sp1 cis-reporter transcription, actives raise or lower the signal
Chain of Transcription factor Sp1 (Homo sapiens) (P08047 whole entry, looked up): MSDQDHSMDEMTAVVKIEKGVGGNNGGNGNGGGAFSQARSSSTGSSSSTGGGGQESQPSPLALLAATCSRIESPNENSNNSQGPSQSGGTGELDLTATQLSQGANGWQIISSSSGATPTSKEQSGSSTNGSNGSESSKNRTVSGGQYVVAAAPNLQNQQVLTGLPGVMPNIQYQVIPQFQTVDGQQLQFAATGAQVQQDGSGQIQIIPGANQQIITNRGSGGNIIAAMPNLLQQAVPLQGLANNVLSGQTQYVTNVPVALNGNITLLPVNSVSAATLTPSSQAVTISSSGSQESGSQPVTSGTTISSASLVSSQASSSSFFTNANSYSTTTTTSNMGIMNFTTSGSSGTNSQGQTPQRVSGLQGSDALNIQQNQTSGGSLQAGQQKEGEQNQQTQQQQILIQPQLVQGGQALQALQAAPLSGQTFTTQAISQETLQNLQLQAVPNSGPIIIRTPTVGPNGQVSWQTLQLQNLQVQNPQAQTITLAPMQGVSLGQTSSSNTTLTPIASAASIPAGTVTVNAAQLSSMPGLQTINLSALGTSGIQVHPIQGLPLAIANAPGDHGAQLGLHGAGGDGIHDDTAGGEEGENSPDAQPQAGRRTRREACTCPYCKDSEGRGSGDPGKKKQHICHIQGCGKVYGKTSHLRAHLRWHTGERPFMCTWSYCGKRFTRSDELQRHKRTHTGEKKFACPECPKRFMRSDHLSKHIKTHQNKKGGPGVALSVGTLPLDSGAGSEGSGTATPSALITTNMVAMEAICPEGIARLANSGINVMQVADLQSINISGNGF
Outline: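 Endogenous Sp1 activity was gauged in human liver HepG2 cells bearing transfected reporter units under a cis-regulating promoter. After 24 h dosing, reporter mRNA was quantified by RT-PCR with capillary electrophoresis, and activity fitted bidirectionally versus DMSO.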

Measured: AC50

Cc1cc(SC2=C(O)C[C@@](CCc3ccc(N)cc3)(C(C)C)OC2=O)c(C(C)(C)C)cc1CO
active: [10] 1.55 µM | [11] 57.6 µM
not listed: [18] | [19] | [20]
inactive: all other assays above

S=c1[nH]c2ccccc2s1
active: [3] 41.8 µM | [10] 61.2 µM | [11] 28.5 µM | [14] 59 µM | [15] 63.2 µM
not listed: [19] | [20]
inactive: all other assays above

COc1ccc(C(=O)Nc2nc3ccccc3c(NCc3ccccc3)c2C#N)cc1
active: [6] 26.5 µM | [10] 0.641 µM | [11] 1.68 µM | [14] 4.43 µM
not listed: [13] | [19] | [20]
inactive: all other assays above

CSc1ccc(Oc2ccc(S(N)(=O)=O)cc2CN(C)C)cc1C
active: [10] 9.66 µM | [14] 23.4 µM | [17] 55 µM
not listed: [13] | [15] | [20]
inactive: all other assays above

CCCCCCC(C=O)=Cc1ccccc1
inactive: [1] | [2] | [3] | [4] | [5] | [6] | [7] | [18] | [9] | [12] | [14] | [16] | [17]
active: [8] 157 µM and 93.3 µM | [19] 137 µM and 89.2 µM | [10] 25.2 µM and 15.7 µM | [11] 4.87 µM and 6.4 µM | [14] 26.3 µM

CCCCc1nc2cccnc2n1Cc1ccc(-c2ccccc2-c2nnn[nH]2)cc1
active: [10] 27.2 µM
not listed: [11] | [15] | [20]
inactive: all other assays above

C=CCCCCCCCCCCCC
not listed: [15]
inactive: all other assays above

CCCCC(CC)CO (centres undefined)
active: [10] 27.5 µM
not listed: [20]
inactive: all other assays above

C=CCc1ccc(OC)c(OC)c1
active: [6] 0.0538 µM | [10] 100 µM
not listed: [18]
inactive: all other assays above

CCCCC(CC)COP(=O)(OCC(CC)CCCC)OCC(CC)CCCC (centres undefined)
active: [10] 0.339 µM
not listed: [19] | [20]
inactive: all other assays above

CN(C)C(=O)NC1(c2ccccc2)CCN(CCC[C@]2(c3ccc(Cl)c(Cl)c3)CCCN(C(=O)c3ccccc3)C2)CC1
active: [1] 4.21 µM | [19] 4.19 µM | [9] 4.94 µM | [10] 0.119 µM | [11] 4.58 µM | [12] 4.93 µM | [20] 4.73 µM | [14] 0.762 µM | [15] 4.4 µM
inactive: all other assays above

COc1ccc(OC(F)(F)F)cc1CN[C@H]1CCCN[C@H]1c1ccccc1
active: [8] 2.74 µM | [10] 1.85 µM | [14] 19.4 µM
not listed: [11] | [15] | [20]
inactive: all other assays above

CCCCCCC(CCCCCCCCCCC(=O)OCC(COC(C)=O)OC(C)=O)OC(C)=O (centres undefined)
active: [8] 90.7 µM | [10] 50 µM | [11] 39.6 µM | [17] 50 µM
not listed: [13] | [15] | [18]
inactive: all other assays above

CC(C)c1cccc(C(C)C)c1
not listed: [13] | [15] | [18] | [19]
inactive: all other assays above
